Laboratory results taken from PubChem BioAssay (EPA / NIEHS).
“And” between values parts separate entries of the source, which are not always exact repeats. Equal values may be shown once. A structure can be active in one record and inactive in another. The source made the active and inactive calls. The calls were made as follows: active = hit-call score of the fitted dose curve at least 0.9, where 1 is the maximum; inactive = score below 0.9.

Experiments:
[1] = ATG_CRE_CIS: Attagene CIS-FACTORIAL HepG2 Assay for human cAMP Responsive Element (CRE) binding protein 3 (AID 2282926); details: HepG2 CRE cis-reporter, Attagene multiplexed mRNA; actives raise or lower the signal
Procedure, shortened: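 Transfected HepG2 were treated for 24 hours, then RNA was extracted and reporter cDNA amplified with sequence-specific primers. Labelled fragments were separated by capillary electrophoresis, and the CRE signal was fitted bidirectionally with DMSO as baseline.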

[2] = target: CCAAT/enhancer-binding protein beta (Homo sapiens) (UniProt P17676); experiment: ATG_C_EBP_CIS: Attagene CIS-FACTORIAL HepG2 Assay for human CCAAT/Enhancer Binding Protein (C/EBP) beta (AID 2282927); details: HepG2 Attagene cis-factorial transcription factor reporter; actives raise or lower the signal
Chain of CCAAT/enhancer-binding protein beta (Homo sapiens) (P17676 whole entry, looked up): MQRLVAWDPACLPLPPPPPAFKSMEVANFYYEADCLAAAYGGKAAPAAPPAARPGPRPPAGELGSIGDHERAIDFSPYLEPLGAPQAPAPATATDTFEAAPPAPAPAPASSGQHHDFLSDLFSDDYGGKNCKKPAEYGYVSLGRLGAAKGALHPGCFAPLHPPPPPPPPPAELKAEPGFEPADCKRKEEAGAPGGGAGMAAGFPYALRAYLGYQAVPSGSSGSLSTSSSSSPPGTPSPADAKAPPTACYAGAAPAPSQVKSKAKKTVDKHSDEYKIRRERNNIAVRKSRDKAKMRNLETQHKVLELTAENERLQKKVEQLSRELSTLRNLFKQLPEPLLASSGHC
Procedure, shortened: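 Changes in reporter mRNA, rather than exogenous chimeric receptor activity, reflect native C/EBP signalling in transfected HepG2 cells dosed for 24 h; transcripts are detected by RT-PCR and capillary electrophoresis.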

[3] = ATG_CMV_CIS: Attagene CIS-FACTORIAL HepG2 Assay for human CMV (Internal Marker) (AID 2282928); details: HepG2 CMV promoter reporter, transcription factor profiling; actives raise or lower the signal;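 also: endpoint acts as a background internal control marker rather than a target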
Procedure, shortened: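 CMV internal-marker background readout in transiently transfected HepG2 cells bearing cis-regulated reporter units. Reporter mRNA is measured 24 h after dosing by RT-PCR and capillary electrophoresis, with bidirectional fitting against DMSO.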

[4] = ATG_DR4_LXR_CIS: Attagene CIS-FACTORIAL HepG2 Assay for human Liver X Receptor (LXR), DR4 submotif (AID 2282929); details: HepG2 Attagene DR4 cis-reporter, mRNA transcription; actives raise or lower the signal
Procedure, shortened: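 Endogenous factor activity at a DR4 cis-element is read as reporter mRNA in transiently transfected HepG2 cells. Exposure lasts 24 h; transcripts are amplified, fluorescently labelled and sized by capillary electrophoresis, with DMSO as baseline.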

[5] = target: Aryl hydrocarbon receptor (Homo sapiens) (UniProt P35869); experiment: ATG_Ahr_CIS: Attagene CIS-FACTORIAL HepG2 Assay for human Aryl Hydrocarbon Receptor (Ahr) (AID 2282930); details: HepG2 AhR cis-factorial reporter transcription; actives raise or lower the signal
Chain of Aryl hydrocarbon receptor (Homo sapiens) (P35869 whole entry, looked up): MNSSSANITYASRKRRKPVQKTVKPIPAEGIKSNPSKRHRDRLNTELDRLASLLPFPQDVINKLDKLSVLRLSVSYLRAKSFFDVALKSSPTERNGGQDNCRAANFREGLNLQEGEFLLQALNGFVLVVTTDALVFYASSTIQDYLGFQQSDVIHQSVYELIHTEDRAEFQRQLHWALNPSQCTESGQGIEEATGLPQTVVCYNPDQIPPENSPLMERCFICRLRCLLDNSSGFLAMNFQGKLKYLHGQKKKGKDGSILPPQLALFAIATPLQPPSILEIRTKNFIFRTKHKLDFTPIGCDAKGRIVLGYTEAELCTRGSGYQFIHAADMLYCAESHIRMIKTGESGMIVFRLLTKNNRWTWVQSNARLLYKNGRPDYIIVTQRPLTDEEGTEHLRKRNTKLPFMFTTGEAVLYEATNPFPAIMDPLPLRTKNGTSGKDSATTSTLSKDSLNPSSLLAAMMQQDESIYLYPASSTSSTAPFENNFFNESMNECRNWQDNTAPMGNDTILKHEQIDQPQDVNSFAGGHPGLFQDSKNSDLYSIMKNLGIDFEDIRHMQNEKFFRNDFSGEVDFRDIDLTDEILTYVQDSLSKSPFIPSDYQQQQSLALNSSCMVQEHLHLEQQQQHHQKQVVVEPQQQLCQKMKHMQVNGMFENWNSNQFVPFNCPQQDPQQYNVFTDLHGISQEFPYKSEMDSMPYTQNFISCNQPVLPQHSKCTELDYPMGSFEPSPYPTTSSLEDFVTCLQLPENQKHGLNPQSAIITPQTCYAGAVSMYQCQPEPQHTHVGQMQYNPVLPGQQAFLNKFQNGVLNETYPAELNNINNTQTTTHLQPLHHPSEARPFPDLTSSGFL
Procedure, shortened: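 HepG2, transient MRTU (cis) transfection, 24 h exposure. RNA → cDNA → PCR → 6-FAM primer extension → HpaI 2 h 37 C → CE. Fit: bidirectional, DMSO baseline.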

[6] = ATG_AP_1_CIS: Attagene CIS-FACTORIAL HepG2 Assay for human Activator Protein 1 (AP-1) (AID 2282931); details: HepG2 Attagene cis-factorial AP-1 reporter mRNA; actives raise or lower the signal
Procedure, shortened: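 Fluorescence of labelled PCR fragments separated by capillary electrophoresis gives reporter mRNA levels. HepG2 with transfected cis-regulated reporter units, 24 h exposure; DMSO serves as baseline for bidirectional curve fits.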

[7] = ATG_AP_2_CIS: Attagene CIS-FACTORIAL HepG2 Assay for human Activator Protein 2 (AP-2) (AID 2282932); details: HepG2 AP-2 cis-reporter, Attagene transcription factor profiling; actives raise or lower the signal
Procedure, shortened: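 Step one: transient transfection of HepG2 with reporter transcription units. Step two: 24 h chemical exposure. Step three: RNA extraction, RT-PCR, labelled fragment analysis by capillary electrophoresis; DMSO serves as baseline.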

[8] = ATG_BRE_CIS: Attagene CIS-FACTORIAL HepG2 Assay for human Bone Morphogenetic Protein (BMP) Response Element (BRE) (AID 2282933); details: HepG2 BMP response element reporter, Attagene transcription factor profiling; actives raise or lower the signal
Procedure, shortened: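 A HepG2 multiplex reporter system measured inducible reporter mRNA 24 h post-dosing. Detection: RT-PCR, 6-FAM primer extension, HpaI digestion, capillary electrophoresis. Activity fitted bidirectionally relative to DMSO.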

[9] = target: Retinoic acid receptor alpha (Homo sapiens) (UniProt P10276); experiment: ATG_DR5_RAR_CIS: Attagene CIS-FACTORIAL HepG2 Assay for human Retinoic Acid Receptor Alpha (RARE), DR5 submotif (AID 2282934); details: HepG2 Attagene cis-factorial RARE DR5 reporter, mRNA; actives raise or lower the signal
Chain of Retinoic acid receptor alpha (Homo sapiens) (P10276 whole entry, looked up): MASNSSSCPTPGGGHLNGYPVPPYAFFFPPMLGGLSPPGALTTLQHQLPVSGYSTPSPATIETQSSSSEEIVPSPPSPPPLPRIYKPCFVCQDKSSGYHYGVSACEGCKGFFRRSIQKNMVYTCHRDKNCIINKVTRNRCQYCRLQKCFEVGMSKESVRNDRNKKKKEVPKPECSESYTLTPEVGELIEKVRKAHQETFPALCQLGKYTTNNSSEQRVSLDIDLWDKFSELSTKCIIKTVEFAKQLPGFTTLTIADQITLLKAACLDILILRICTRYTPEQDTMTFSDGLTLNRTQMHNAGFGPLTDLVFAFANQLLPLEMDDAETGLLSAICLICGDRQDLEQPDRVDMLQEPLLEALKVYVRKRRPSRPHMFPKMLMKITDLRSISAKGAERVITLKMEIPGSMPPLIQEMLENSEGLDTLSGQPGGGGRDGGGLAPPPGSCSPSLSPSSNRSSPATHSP
Procedure, shortened: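 HepG2, transient cis-reporter transfection, 24 h exposure. mRNA readout: RT-PCR, FAM label, HpaI cut, capillary electrophoresis. DMSO baseline, gain/loss fitting.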

[10] = target: Transcription factor E2F1 (Homo sapiens) (UniProt Q01094); experiment: ATG_E2F_CIS: Attagene CIS-FACTORIAL HepG2 Assay for human E2F Transcription Factor 1 (AID 2282935); details: HepG2 Attagene cis-reporter, E2F reporter RNA transcripts; actives raise or lower the signal
Chain of Transcription factor E2F1 (Homo sapiens) (Q01094 whole entry, looked up): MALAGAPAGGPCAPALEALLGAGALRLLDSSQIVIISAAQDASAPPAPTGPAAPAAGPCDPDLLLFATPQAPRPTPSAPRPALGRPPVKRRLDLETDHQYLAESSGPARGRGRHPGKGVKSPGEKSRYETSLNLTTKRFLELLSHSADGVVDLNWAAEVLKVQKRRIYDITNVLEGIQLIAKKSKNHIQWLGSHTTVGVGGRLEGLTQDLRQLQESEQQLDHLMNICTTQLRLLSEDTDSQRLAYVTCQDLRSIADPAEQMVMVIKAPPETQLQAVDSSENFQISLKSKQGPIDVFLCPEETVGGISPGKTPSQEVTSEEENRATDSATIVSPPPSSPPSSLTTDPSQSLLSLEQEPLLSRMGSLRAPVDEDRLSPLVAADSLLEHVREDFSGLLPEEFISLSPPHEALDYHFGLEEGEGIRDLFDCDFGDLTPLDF
Procedure, shortened: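 Total RNA from 24 h-treated, reporter-transfected HepG2 cells undergoes DNase I treatment, oligo(dT) reverse transcription, PCR and 6-FAM primer extension before capillary electrophoresis.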

[11] = ATG_E_Box_CIS: Attagene CIS-FACTORIAL HepG2 Assay for human Enhancer Box (E-box) (AID 2282936); details: HepG2 E-box cis-reporter transcription, actives raise or lower the signal
Procedure, shortened: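 DMSO served as negative control and baseline for bidirectional fitting. Human hepatoma HepG2 cells, transiently transfected with cis-reporter constructs, were dosed 24 h; reporter mRNA read by RT-PCR and capillary electrophoresis.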

[12] = ATG_EGR_CIS: Attagene CIS-FACTORIAL HepG2 Assay for human Early Growth Response 1 (EGR1) (AID 2282938); details: HepG2 Attagene CIS-FACTORIAL EGR reporter mRNA; actives raise or lower the signal
Procedure, shortened: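 HepG2, transient MRTU transfection (cis promoters), 24 h compound. RNA → RT (oligo-dT) → PCR → 6-FAM labelling → HpaI cut → CE fluorescence. Bidirectional fit, DMSO baseline.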

[13] = ATG_M_19_CIS: Attagene CIS-FACTORIAL HepG2 Assay for M19 Transcription Factor (Internal Marker) (AID 2282939); details: HepG2 Attagene CIS-FACTORIAL M19 internal marker reporter; actives raise or lower the signal
Procedure, shortened: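 Chemical-treated HepG2 (24 h) with MRTU constructs; reporter transcripts detected by fluorescent RT-PCR fragment analysis on capillary electrophoresis. Internal background marker, DMSO as baseline.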

[14] = ATG_ERE_CIS: Attagene CIS-FACTORIAL HepG2 Assay for Estrogen Response Element (ERE) (AID 2282940); details: HepG2 ERE cis-reporter, Attagene RNA transcript; actives raise or lower the signal
Procedure, shortened: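 Human liver cells (HepG2) bearing transiently transfected, promoter-regulated reporter units were exposed 24 h. Reporter mRNA induction was detected by capillary electrophoresis of labelled RT-PCR products and fitted bidirectionally to DMSO.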

[15] = ATG_Ets_CIS: Attagene CIS-FACTORIAL HepG2 Assay for human Erythroblast Transformation Specific (ETS) (AID 2282941); details: HepG2 ETS cis-reporter transcription, actives raise or lower the signal
Procedure, shortened: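 HepG2 cells transfected with multiple cis-regulated reporter units measuring endogenous ETS-driven transcription, 24 h after dosing. Reporter mRNA quantified by RT-PCR with capillary electrophoresis; bidirectional fit relative to DMSO.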

[16] = target: Hepatocyte nuclear factor 3-beta (Homo sapiens) (UniProt Q9Y261); experiment: ATG_FoxA2_CIS: Attagene CIS-FACTORIAL HepG2 Assay for human Forkhead box A2 (FOXA2) (AID 2282942); details: HepG2 cis-reporter transcription factor activity, 24 h; actives raise or lower the signal
Chain of Hepatocyte nuclear factor 3-beta (Homo sapiens) (Q9Y261 whole entry, looked up): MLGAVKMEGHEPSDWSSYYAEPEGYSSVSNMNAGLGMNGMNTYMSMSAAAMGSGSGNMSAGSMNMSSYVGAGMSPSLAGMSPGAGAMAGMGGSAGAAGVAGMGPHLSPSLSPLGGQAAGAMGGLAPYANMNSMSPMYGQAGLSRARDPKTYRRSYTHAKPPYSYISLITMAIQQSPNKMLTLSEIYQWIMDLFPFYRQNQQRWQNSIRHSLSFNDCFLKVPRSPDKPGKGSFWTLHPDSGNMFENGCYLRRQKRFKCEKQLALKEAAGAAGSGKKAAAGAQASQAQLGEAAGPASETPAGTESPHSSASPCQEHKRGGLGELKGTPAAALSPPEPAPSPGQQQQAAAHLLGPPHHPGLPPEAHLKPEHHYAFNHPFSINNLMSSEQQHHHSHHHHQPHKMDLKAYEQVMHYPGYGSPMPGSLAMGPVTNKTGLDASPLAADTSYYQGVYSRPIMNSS
Procedure, shortened: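 Cells: HepG2, transient multiplex reporter transfection. Exposure 24 h. Detection: reporter-specific RT-PCR, fluorescent labelling, restriction digest, capillary electrophoresis. Analysis: bidirectional curve fit, DMSO as negative control.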

[17] = ATG_FoxO_CIS: Attagene CIS-FACTORIAL HepG2 Assay for human Forkhead box O (FoxO) (AID 2282943); details: HepG2 Attagene cis-reporter, FoxO element, mRNA; actives raise or lower the signal
Procedure, shortened: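 Human hepatoma HepG2 cells carry transiently introduced reporter transcription units controlled by cis promoter elements. Chemical treatment lasted 24 h, and mRNA signal was compared with DMSO.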

[18] = APR_HepG2_NuclearSize_72hr: Apredica 72-hour HepG2 Assay for Nuclear Size (AID 2282925); details: high-content imaging, actives raise or lower the signal
Procedure, shortened: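 HepG2; cpd 0.39–200 uM, 10 conc, duplicate; 72 h; DMSO 0.5% v/v; fix 3.7% formaldehyde 30 min RT; Triton permeabilization; Hoechst 2 ug/mL; HCS imaging 20x; nuclear diameter; gain/loss fit vs DMSO.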

[19] = ATG_M_61_CIS: Attagene CIS-FACTORIAL HepG2 Assay for M61 Transcription Factor (Internal Marker) (AID 2282937); details: HepG2 Attagene CIS-FACTORIAL M61 internal marker reporter; actives raise or lower the signal
Procedure, shortened: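 This endpoint serves as an internal background control within a multiplexed HepG2 cis-reporter panel. Cells are exposed for 24 h; reporter mRNA is amplified, fluorescently labelled and sized by capillary electrophoresis, with DMSO as negative control.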

[20] = ATG_GATA_CIS: Attagene CIS-FACTORIAL HepG2 Assay for human GATA Binding Protein (AID 2282944); details: HepG2 GATA cis-element reporter, Attagene multiplex mRNA; actives raise or lower the signal
Procedure, shortened: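 Transfected cis-reporter HepG2 cells were treated with chemicals for 24 hours. Total RNA was then converted to cDNA, amplified with reporter-specific primers and analysed by fluorescent capillary electrophoresis, using DMSO-treated wells as baseline.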

Measured: AC50

CCCCCCCCCCCCOC(C)=O
not listed: [18] | [19] | [20]
inactive: all other assays above

C[C@]12CC[C@@H]3c4ccc(O)cc4CC[C@H]3[C@@H]1CC[C@@H]2O
inactive: [18] | [1] | [2] | [3] | [4] | [5] | [6] | [9] | [10] | [19] | [12] | [13] | [15] | [16] | [17] | [20]
active: [3] 19.5 µM [middle of 4 runs] | [5] 27.7 µM and 62.5 µM

CC(C)COC(=O)c1ccccc1
not listed: [18]
inactive: all other assays above

NC(N)=NC(N)=NCCc1ccccc1
active: [8] 36.4 µM
not listed: [18]
inactive: all other assays above

O=C(OCc1ccccc1)c1ccccc1O
active: [3] 64.1 µM | [4] 55.1 µM | [5] 61.9 µM | [6] 111 µM | [8] 133 µM | [14] 76.3 µM
not listed: [18]
inactive: all other assays above

CC/C(=C(\c1ccccc1)c1ccc(OCCN(C)C)cc1)c1ccccc1
inactive: [18] | [1] | [2] | [3] | [4] | [5] | [6] | [7] | [8] | [9] | [10] | [11] | [19] | [12] | [13] | [15] | [16] | [17] | [20]
active: [18] 119 µM

CCC(C)C1CCCCC1=O (stereo not given)
not listed: [18]
inactive: all other assays above

COC(=O)c1cccc(C(=O)OC)c1
active: [5] 71.4 µM
not listed: [18]
inactive: all other assays above

NNC(=O)OCc1ccccc1
not listed: [14] | [18]
inactive: all other assays above

O=C(c1ccc(OCCN2CCCCC2)cc1)c1c(-c2ccc(O)cc2)sc2cc(O)ccc12
active: [1] 11.1 µM and 14.7 µM | [2] 15.2 µM | [3] 14.8 µM and 7.91 µM | [4] 20.3 µM and 19.9 µM | [5] 19.3 µM | [6] 17.5 µM and 16.9 µM and 13.1 µM | [7] 11.1 µM and 15.4 µM | [12] 11.1 µM and 12.6 µM and 7.51 µM | [13] 11.3 µM and 11.1 µM
inactive: [18] | [1] | [2] | [3] | [4] | [5] | [6] | [7] | [8] | [10] | [19] | [12] | [13] | [16] | [17] | [20]

CCCCCCCCCCCCOCCOS(=O)(=O)O
not listed: [18] | [19]
inactive: all other assays above

CC(C)Cc1ccccc1
not listed: [18]
inactive: all other assays above
